Sa helicase inh: inhibitors of S. aureus replicative helicase, primary screen, biochemical, fluorescence unwinding readout; replicative DNA helicase (DnaC/DnaB), Staphylococcus aureus; purified S. aureus helicase, fluorescence unwinding assay; actives 0.05% (n = 120,000); inhibition, % (no concentration beside the values); in the data active means inhibition above about 25%, passing the limit was not always enough
Sa growth 42C: S. aureus growth inhibition at 42 and 30 °C, primary screen, LtaS inhibitor project, RN4220, two temperatures. OD600, 20 h, 42 °C; hits give low values. relative growth, % (no concentration beside the values). actives 0.53% (n = 170,000). AID 720641, 2013;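 active means relative growth at most 50% at the other temperature and 20+ points below 30 °C, or under 10% at both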
Of the large screens only hits and unclear results are named; the others gave an inactive call; ! = repeats disagree. The entries come from a sample that favours hits as a whole.

COC(=O)c1ccc(COC(=O)c2cccs2)cc1	none
CO[C@H]1C=CO[C@@]2(C)Oc3c(C)c(O)c4c(O)c(c5c(c4c3C2=O)NC2(CCN(CC(C)C)CC2)N=5)=NC(=O)C(C)=CC=C[C@H](C)[C@H](O)[C@@H](C)[C@@H](O)[C@@H](C)[C@H](OC(C)=O)[C@@H]1C	Sa growth 42C 0.6 (no result: Sa helicase inh)
CO/N=C1\CN(c2nc3c(cc2F)c(=O)c(C(=O)O)cn3C2CC2)CC1CN (stereo not drawn)	Sa growth 42C -1.0 (no result: Sa helicase inh)
CCOC(NC(=O)Nc1ccc(Br)cc1)(C(F)(F)F)C(F)(F)F	Sa growth 42C -0.7 (no result: Sa helicase inh)
CCN(c1ccccc1)S(=O)(=O)c1ccc(NC(=O)c2nc(S(C)(=O)=O)ncc2Cl)cc1	Sa growth 42C -1.4 (no result: Sa helicase inh)
Cc1nn(CCC#N)c2c1P(=S)(N1c3ccccc3CC1C)/C(=C1\N(C)c3ccccc3C1(C)C)C=N2 (stereo not drawn)	none
Cc1cc(C)c(NC(=O)C(C)OC(=O)c2ccccc2O)c(C)c1 (stereo not drawn)	none
CCn1cc(C(=O)O)c(=O)c2cc(F)c(N3CCN(C(C)=O)CC3)cc21	none
CCn1cc(C(=O)O)c(=O)c2cc(F)c(N3CCN(C(=O)c4ccc(F)cc4)CC3)cc21	none
CC(=O)Nc1cc(OC(C)=O)c2nonc2c1OC(C)=O	Sa growth 42C 0.9
N#CC(C#N)=C(Nc1ccccc1Cl)SCc1cccc(F)c1	Sa growth 42C 0.1
COC(=O)Nc1ccc(Cl)cn1	none
N#CC1=C(N)OC2=C(CCCC2=O)C1c1ccccc1C(F)(F)F (stereo not drawn)	none
CCc1c(C)sc2c1CCN(Cc1ccc(C#N)cc1)C2c1ccccc1 (stereo not drawn)	none (no result: Sa helicase inh)
CCc1c(C)sc2c1CCN(Cc1cccc(F)c1)C2c1ccccc1 (stereo not drawn)	Sa growth 42C -1.3 (no result: Sa helicase inh)
COc1cccc(CSc2nnc(Cc3cccs3)n2C2CCCCC2)c1	Sa growth 42C 5.8
CC(=O)NC[C@H]1CN(c2ccc(N3CCOCC3)c(F)c2)C(=O)O1	Sa growth 42C -0.8 (no result: Sa helicase inh)
CCOC(=O)c1sc(N)c(C#N)c1CSC1=N/C(=C\c2ccco2)C(=O)N1c1ccc(OC(F)F)cc1	none
N#C/C(=N\Nc1cccc(Cl)c1)C(=O)c1ccco1	Sa growth 42C 1.8
CSc1ccccc1NC(=O)CN(C)C(C)C(=O)Nc1cccc(C#N)c1 (stereo not drawn)	none
COc1ccc(N2CCN(CCNC(c3ccc(F)cc3)c3nnc(-c4ccccc4)o3)CC2)cc1 (stereo not drawn)	none
O=C(NCc1ccccc1)C1CCN(c2nc3ccc(Br)cc3s2)CC1	none
Cc1cc(NC(=O)CCCC(=O)c2ccccc2)n[nH]1	none
O=C(CSc1nnc(-c2cnccn2)s1)c1ccccc1	none (no result: Sa helicase inh)
Cc1ccc2c(c1)c1c3n2CCN=C3CCC1	none
O=C(CSc1nnnn1C1CC1)Nc1ccc2c(c1)CCC2	none
CCc1c(C)sc2c1CCN(Cc1ccccc1F)C2c1ccccc1 (stereo not drawn)	Sa growth 42C -1.3 (no result: Sa helicase inh)
COC(=O)C1=CN(CCCN2CCCC2=O)C=C(C(=O)OC)C1c1cccc(F)c1	none
Cc1cccc(Cc2c(C)nc3c(-c4ccccc4)c(C)[nH]n3c2=O)c1	none (no result: Sa helicase inh)
CC(=O)Nc1ccc(NC(=O)CSc2nnc3ccccn23)cc1	none
CC(NC(=O)Nc1ccc(S(N)(=O)=O)cc1)(C(F)(F)F)C(F)(F)F	none
O=C1C(=Cc2cccnc2)C(=O)c2ccccc21	none
CN1/C(=C\C(=O)CN2C(=O)NC3(CCc4ccccc43)C2=O)C(C)(C)c2ccccc21 (stereo not drawn)	Sa growth 42C -0.9
Cc1cc2oc(=O)cc(Cn3ccsc3=N)c2cc1C(C)C	Sa growth 42C 50
Cc1ccc(CNC(=O)Cn2sc3nc(C)cc(C)c3c2=O)cc1	none
COc1cccc(C(=O)N2CCN(C(=O)c3cc(OC)cc(OC)c3)CC2)c1	none
Cc1cc(/C=N/NC(=O)Cn2nnc(-c3ccccc3)n2)c(C)n1CC(C)C	none
N/C(Cc1ccc(Cl)cc1)=N\O	none
Cc1sc(N=Nc2c(O)[nH]c(=O)[nH]c2=O)c(C#N)c1C	none
O=C(COC(=O)c1ccccc1C(=O)N1CCN(c2ccc(F)cc2)CC1)NC1CC1	none
O=C(OCc1ncc(-c2ccccc2)o1)C12CC3CC(CC(C3)C1)C2	none
CCN1CCN(c2ccc(NC(=O)CCc3c(C)nc4cc(-c5ccc(OC)cc5OC)nn4c3C)cc2)CC1	none
CCc1c(C)sc2c1CCN(C(=O)Nc1cc(OC)c(OC)c(OC)c1)C2c1ccccc1 (stereo not drawn)	none (no result: Sa helicase inh)
CCOC(=O)c1c(/N=C/C2C(=O)NC(=O)NC2=O)sc2c1CCCCC2	none
CN(C)S(=O)(=O)c1ccc(=S)[nH]c1	Sa growth 42C 38
CCCCCCCCCCCCCCCC(=O)O[C@@H]1[C@@H](O)[C@@H](O)[C@@H](C(NC(=O)[C@@H]2C[C@@H](CCC)CN2C)C(C)Cl)O[C@@H]1SC (stereo partly drawn)	none (no result: Sa helicase inh)
COc1ccc2c(c1)c1nc3ccccc3nc1n2CC(C)C	none
Cc1ccccc1OC(=O)c1cc(-c2ccc3c(c2)OCCO3)on1	none (no result: Sa helicase inh)
COc1cc(Cc2cc(OC)c(C)cc2OC)c(OC)cc1C	none (no result: Sa helicase inh)
CS(=O)(=O)c1nc(Oc2cccc(C(F)(F)F)c2)cc(Oc2cccc(C(F)(F)F)c2)n1	Sa growth 42C 32
Cn1cnnc1SCN1C(=O)c2ccccc2C1=O	none
CO[C@@]1(NC(=O)Cc2cccs2)C(=O)N2C(C(=O)O)=C(COC(N)=O)CS[C@@H]21	Sa growth 42C -1.0 (no result: Sa helicase inh)
CC(C)C(CC(=O)O)c1c[nH]c2ccccc12 (stereo not drawn)	none
Cc1cccc(OC(=O)c2cc(-c3ccc4c(c3)OCCO4)on2)c1C	Sa growth 42C 0.1 (no result: Sa helicase inh)
S=c1[nH]nc(CNc2ccc(I)cc2)n1-c1ccccc1	none
O=C(NC(c1cccs1)c1ccc2cccnc2c1O)C1CCCCC1 (stereo not drawn)	none
Cc1ccc(NC(=O)CNCCCN2CCOCC2)cc1Br	none
CCCSC(=S)c1c(C)[nH]n(-c2ccccc2)c1=O	Sa growth 42C 0.2
CC[n+]1c(/C=C/N(C)c2ccccc2)sc2ccc(OC)cc21	Sa growth 42C -0.6
CCn1c2ccc(Cl)cc2c2cc(Cl)ccc21	none (no result: Sa helicase inh)
O=c1c(=NNc2nn[nH]n2)c(=O)c2ccccc12	Sa growth 42C 1.4
CC(=O)[C@]1(O)Cc2c(O)c3c(c(O)c2[C@@H](O[C@H]2C[C@H](N)[C@H](O)[C@H](C)O2)C1)C(=O)c1ccccc1C3=O	Sa growth 42C 0.4 (no result: Sa helicase inh)
O/N=C/c1ccco1	none
CCN(c1ccc2oc3ccccc3c2c1)S(=O)(=O)c1ccc(C#N)cc1	Sa growth 42C 45
Cc1nc(-c2ccc3ccccc3c2)cs1	none (no result: Sa growth 42C)

Screens as filed in PubChem.
